For 69 compounds, activity change, negative = inhibition results are on record in PubChem BioAssay AID1259421 (Broad Institute, 2018).

Where “and” joins values, the source holds several entries; their conditions need not be identical. Equal entries are not always repeated. In all, about 6,400 compounds went through this assay and about 610 (9.5%) were called active. Rule as the data show it: active = activity change below about -70%; inconclusive = no clear call, values can overlap the other calls; inactive = above that. Many of the other results were omitted from the sample, so actives are more common in it than they were. Some compounds were tested as several samples or in several runs, with calls that do not always agree.

The test is described as follows: T. gondii ME49Luc in HeLa cells, luciferase assay, 72 h, no IFN-y (AID 1259421). The settings on record: stronger effect = lower value, concentration not given here.
Take `Cc1ccc(NC(=O)c2cccc(C(C)(C)C#N)c2)cc1Nc1ccc2ncn(C)c(=O)c2c1`: the activity change, negative = inhibition is -3.87% (inactive).

Take `CC[C@@]1(C2O[C@@H](C3O[C@@](O)(CO)[C@H](C)C[C@@H]3C)C[C@@H]2C)CC[C@H]([C@]2(C)CC[C@]3(C[C@H](O)[C@@H](C)[C@@H]([C@@H](C)[C@@H](OC)[C@H](C)C(=O)O)O3)O2)O1` (some centres undefined): the activity change, negative = inhibition was -80.3% (active).

For the compound `COc1cc2nccc(Oc3ccc(NC(=O)Nc4cc(C)on4)c(Cl)c3)c2cc1OC`, the activity change, negative = inhibition was -84.5% (active).

On to `CC(=O)C1(O)Cc2c(O)c3c(c(O)c2C(OC2CC(N)C(O)C(C)O2)C1)C(=O)c1c(O)cccc1C3=O` (centres undefined), for which the activity change, negative = inhibition is -82.5% (active).

Consider `C=CCc1cccc(/C=N/NC(=O)CN2CCN(Cc3ccccc3)CC2)c1O`, for which the activity change, negative = inhibition was -76.9% (active) and 6.28% (inactive).

As to `CCC(=O)OCC(=O)[C@@]1(OC(=O)CC)[C@@H](C)C[C@H]2[C@@H]3CCC4=CC(=O)C=C[C@]4(C)[C@@]3(Cl)[C@@H](O)C[C@@]21C`, the activity change, negative = inhibition is -74.6% (active) and -1.83% (inactive).

For `COc1cc2ncnc(Nc3ccc(Cl)cc3F)c2cc1OC`, the activity change, negative = inhibition was -68.4% (inactive) and -67% (inactive).

For `c1cc(-c2cnn3cc(-c4ccc(OCCN5CCCCC5)cc4)cnc23)ccn1`, the activity change, negative = inhibition was -69.4% (inactive).

For the compound `Cc1nc(Nc2ncc(C(=O)Nc3c(C)cccc3Cl)s2)cc(N2CCN(CCO)CC2)n1`, the activity change, negative = inhibition is -75.5% (active) and -82.6% (active).

With `NC(=O)N/N=C/c1ccc([N+](=O)[O-])o1`, the activity change, negative = inhibition was -68.6% (inactive) and -50.1% (inactive).

On to `CCCCCC(=O)O[C@]1(C(C)=O)CCC2C3CCC4=CC(=O)CC[C@]4(C)C3CC[C@@]21C` (some centres undefined), for which the activity change, negative = inhibition is -76.9% (active).

As to `N[C@@H]1[C@@H](O)[C@H](O)[C@@H](CO)O[C@H]1O`, the activity change, negative = inhibition was 1.35% (inactive).

In the case of `COc1c2ccoc2nc2c(OC)c(OCC(O)C(C)(C)O)ccc12` (centres undefined), the activity change, negative = inhibition was 7.33% (inactive).

For `CC(CCC(=O)O)[C@H]1CCC2C3C(=O)C[C@@H]4CC(=O)CC[C@]4(C)C3CC(=O)[C@@]21C` (some centres undefined), the activity change, negative = inhibition was 4.28% (inactive) and -3.38% (inactive).

`COC(=O)c1ccccc1NC(=O)c1ccc(F)cc1`: the activity change, negative = inhibition was 31.7% (inactive) and 41.2% (inactive).

In the case of `NCCNS(=O)(=O)c1cccc2cnccc12`, the activity change, negative = inhibition is 1.67% (inactive).

As for `C[C@H]1O[C@@H](O[C@H]2[C@@H](O)C[C@H](O[C@H]3[C@@H](O)C[C@H](O[C@H]4CC[C@]5(C)C6CC[C@]7(C)[C@@H](C8=CC(=O)OC8)CC[C@]7(O)C6CC[C@@H]5C4)O[C@@H]3C)O[C@@H]2C)C[C@H](O)[C@@H]1O` (some centres undefined), the activity change, negative = inhibition is -83.2% (active) and -93.3% (active).

Regarding `CC(=O)O[C@@H]1CC2C(C)(CC[C@H](O)C2(C)C)C2CC[C@]3(C)C(=CC(=O)O[C@H]3c3ccoc3)C21C` (some centres undefined), the activity change, negative = inhibition was -5.23% (inactive).

For `COc1c(O)cc2c(c1O)[C@H]1O[C@H](CO)[C@@H](O)[C@H](O)[C@@H]1OC2=O`, the activity change, negative = inhibition is -5.41% (inactive).

`COc1cc(O)ccc1C(C)=O`: the activity change, negative = inhibition was -6.96% (inactive).

With `Cc1ccc(-c2csc(NC(=O)c3ccccc3)n2)c(C)c1`, the activity change, negative = inhibition is 73.8% (inactive).

As to `COc1ccc(C(=O)Nc2c(Cl)cncc2Cl)cc1OC1CCCC1`, the activity change, negative = inhibition is 3.75% (inactive).

Take `COP(=O)(OC)OC(c1ccc(Cl)cc1)P(=O)(OC)OC` (centres undefined): the activity change, negative = inhibition was 5.14% (inactive) and 12.1% (inactive).

As to `CCC1(C)OC(=O)N(C)C1=O` (centres undefined), the activity change, negative = inhibition is -5.39% (inactive).

Regarding `CC[C@@H](C(=O)O)[C@@H]1O[C@@H]([C@@H](C)[C@H](O)[C@H](C)C(=O)[C@H](CC)[C@H]2O[C@]3(C=C[C@@H](O)[C@]4(CC[C@@](C)(C5CC[C@](O)(CC)[C@H](C)O5)O4)O3)[C@H](C)C[C@@H]2C)[C@@H](C)C[C@H]1C` (some centres undefined), the activity change, negative = inhibition is -82.4% (active).

With `Nc1c2ccccc2nc2ccccc12`, the activity change, negative = inhibition is -47.3% (inactive) and -70.8% (active) and 3.45% (inactive).

As to `O=C(Nc1ccccc1)NC1CC(C(=O)O)Nc2cc(Cl)cc(Cl)c21` (centres undefined), the activity change, negative = inhibition was 13% (inactive).

For the compound `CC[C@@H](C(=O)[C@@H](C)[C@@H](O)[C@H](C)[C@@H]1O[C@@H]([C@@H](CC)C(=O)O)CC[C@@H]1C)[C@H]1O[C@]2(C=C[C@@H](O)[C@]3(CC[C@@](C)(C4CC[C@](O)(CC)[C@H](C)O4)O3)O2)[C@H](C)C[C@@H]1C` (some centres undefined), the activity change, negative = inhibition is -83.1% (active).

Consider `COc1ccc(CNc2nc(N3CCC[C@H]3CO)ncc2C(=O)NCc2ncccn2)cc1Cl`, for which the activity change, negative = inhibition is -6.59% (inactive).

For `COC(=O)Nc1nc2ccc(S(=O)c3ccccc3)cc2[nH]1` (centres undefined), the activity change, negative = inhibition is 1.33% (inactive) and 7.44% (inactive) and -54.7% (inactive).

With `CCCOc1ccc(Br)cc1-c1cc(-c2ccc(Cl)cc2)[nH]c1-c1ccncc1`, the activity change, negative = inhibition was -7.79% (inactive).

With `O=C(O)CCCCN(CCc1ccccc1OCc1ccc(CCc2ccccc2)cc1)Cc1ccc(C(=O)O)cc1`, the activity change, negative = inhibition is 10.8% (inactive).

Take `O=C(CCCS)NC1CCN(C(=O)COc2ccc(Cl)cc2Cl)CC1`: the activity change, negative = inhibition is -3% (inactive).

Consider `N[C@H](Cc1cc(I)c(Oc2ccc(O)c(I)c2)c(I)c1)C(=O)O`, for which the activity change, negative = inhibition was 2.18% (inactive) and -1.07% (inactive).

As for `CC(=O)OCC(=O)[C@@]1(O)[C@@H](C)CC2C3CCC4=CC(=O)C=C[C@]4(C)[C@@]3(F)[C@@H](O)C[C@@]21C` (some centres undefined), the activity change, negative = inhibition was -12.5% (inactive).

In the case of Ac-PHSCN-NH2, the activity change, negative = inhibition was 12.4% (inactive).

With `CC(C)c1ccc2c(c1)CCC1[C@](C)(CN)CCC[C@]21C` (some centres undefined), the activity change, negative = inhibition is 3.16% (inactive).

As to `O=C(O)[C@H](O)[C@@H](O)[C@H](O)[C@H](O)CO`, the activity change, negative = inhibition is -60.2% (inactive).

Turning to `C=C1C(=O)[C@]23[C@H](O)[C@H]1CC[C@@H]2[C@@]12CO[C@]3(O)C[C@@H]1C(C)(C)CC[C@@H]2O`, the activity change, negative = inhibition was -77.5% (active) and 3.05% (inactive).

In the case of `Cc1[nH]c(/C=C2/C(=O)Nc3ccc(F)cc32)c(C)c1C(=O)NC[C@H](O)CN1CCOCC1`, the activity change, negative = inhibition was -69.2% (inactive).

On to `Nc1ncnc2c1ncn2[C@@H]1O[C@H](C[C@@H](N)CC[C@H](N)C(=O)O)[C@@H](O)[C@H]1O`, for which the activity change, negative = inhibition was -5.35% (inactive).

As to `CCOC(=O)C(C)Oc1cccc2c(=O)n(CC(=O)Nc3ccc4c(c3)OCCO4)ccc12` (centres undefined), the activity change, negative = inhibition was 14.7% (inactive).

For `CCCn1c(=O)[nH]c(=O)c2[nH]cnc21`, the activity change, negative = inhibition is 6.86% (inactive).

As to `CN1C(C(=O)Nc2ccccn2)C(=O)c2sc(Cl)cc2S1(=O)=O` (centres undefined), the activity change, negative = inhibition is 6.43% (inactive).

Turning to `CC1(C)O[C@@H]2CC3C4C[C@H](F)C5=CC(=O)CC[C@]5(C)C4[C@@H](O)C[C@]3(C)[C@]2(C(=O)CO)O1` (some centres undefined), the activity change, negative = inhibition was -1.03% (inactive) and -3% (inactive).

Consider `Cc1cccc(Nc2nc(-c3ccncc3)cs2)c1`, for which the activity change, negative = inhibition is 107% (inactive).

As to `Nc1nonc1C(=Nc1ccc(F)c(Cl)c1)NO`, the activity change, negative = inhibition is 17% (inactive).

For `COc1cc(NC(=O)Nc2cccc(CNC(=O)O[C@H]3CCOC3)c2)ccc1-c1cnco1`, the activity change, negative = inhibition was -79.3% (active).

With `C=CC(=O)Nc1ccc(OC)cc1`, the activity change, negative = inhibition was 7.75% (inactive).

In the case of `O=C(OCC(O)CO)c1ccccc1Nc1ccnc2cc(Cl)ccc12` (centres undefined), the activity change, negative = inhibition was 5.66% (inactive).

Consider `C[C@@H]1CN(Cc2ccc(F)cc2)[C@@H](C)CN1C(=O)c1cc2c(C(=O)C(=O)N(C)C)cn(C)c2cc1Cl`, for which the activity change, negative = inhibition is -1.84% (inactive).

Regarding `C[N+]1(C)[C@@H]2CC(OC(=O)[C@H](CO)c3ccccc3)C[C@H]1[C@@H]1O[C@@H]12` (some centres undefined), the activity change, negative = inhibition was 10.8% (inactive).

For `C[C@@H]1CN(CCCn2c3ccccc3c3ccccc32)C[C@H](C)N1`, the activity change, negative = inhibition was 18.2% (inactive).

For `COc1cc(OC)c2c(=O)c(OC)c(-c3ccccc3)oc2c1`, the activity change, negative = inhibition was 43.5% (inactive).

For the compound `CC1(C)C(=O)NC2=C1C(=O)C(=O)c1ccccc12`, the activity change, negative = inhibition is -90% (active).

Take `CC(=O)N1CCCC1C(=O)O` (centres undefined): the activity change, negative = inhibition is 6.22% (inactive).

As for `N[C@@H](CC(=O)Nc1ccc(Oc2cc(F)c(F)cc2Br)cc1)C(=O)O`, the activity change, negative = inhibition is 7.4% (inactive).

Take `CC(C)c1cc(-c2n[nH]c(=O)n2-c2ccc3c(ccn3C)c2)c(O)cc1O`: the activity change, negative = inhibition was -82.8% (active).

As for `CCCCC/C=C\C/C=C\CCCCCCCC(=O)NCCCC(=O)O`, the activity change, negative = inhibition was 8.14% (inactive).

For the compound `O=C(O)CCNC(=O)c1ccc(N=Nc2ccc(O)c(C(=O)O)c2)cc1`, the activity change, negative = inhibition is 22.4% (inactive).

Consider `C=C[C@]1(C)C[C@@H](OC(=O)CSC(C)(C)CNC(=O)[C@H](N)C(C)C)[C@@]2(C)[C@H](C)CC[C@]3(CCC(=O)[C@H]32)[C@@H](C)[C@@H]1O`, for which the activity change, negative = inhibition was -20.2% (inactive).

As for `NCC(=O)CCC(=O)OCc1ccccc1`, the activity change, negative = inhibition was 16.4% (inactive).

Turning to `c1cncc(CN2CCC(n3ncc4c(N5CCOCC5)nc(-c5ccc6[nH]ccc6c5)nc43)CC2)c1`, the activity change, negative = inhibition was -77.6% (active).

Turning to `Nc1nc(=O)n([C@H]2C[C@@H](O)[C@@H](CO)O2)cc1Cl`, the activity change, negative = inhibition was 7.28% (inactive).

In the case of `O=C(c1ccc(CN2CCOCC2)cc1)N1CCN(C2CC2)CC1`, the activity change, negative = inhibition was 10.6% (inactive).

Turning to `COC1C=COC2(C)Oc3c(C)c(O)c4c(c3C2=O)C2(C=C(NC(=O)/C(C)=C\C=C/C(C)C(O)C(C)C(O)C(C)C(OC(C)=O)C1C)C4=O)OCC(=O)O2` (centres undefined), the activity change, negative = inhibition was -2.28% (inactive).

In the case of `CCCSc1ccc2nc(NC(=O)OC)[nH]c2c1`, the activity change, negative = inhibition was -54.3% (inactive) and -5.56% (inactive).

Turning to `O=c1[nH]c(=O)n([C@H]2C[C@H](O)[C@@H](CO)O2)cc1C(F)(F)F`, the activity change, negative = inhibition was -19.7% (inactive) and 1.85% (inactive).

As to `C[N+](C)(CCOc1ccccc1)Cc1ccccc1`, the activity change, negative = inhibition is 13.6% (inactive).
